In PubChem BioAssay AID1445 (SRMLSC, 2008):
Out of some 220,000 compounds screened, about 910 (0.41%) were called active. This excerpt belongs to a sample that is enriched for actives. Potency and affinity values are given separately. Values without a mark were called inactive.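 How the source made its calls: active means primary inhibition above the hit cutoff, then over 50% inhibition at one or more dose response concentrations (cut at about 23% in these data, passing the limit was not always enough); inconclusive means conflicting primary data, or primary hits not chosen for dose response; inactive means low primary inhibition, or under 50% at every dose.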

Molecular target: Aminopeptidase N (Plasmodium falciparum (isolate 3D7)) (UniProt O96935)
Sequence (O96935 whole entry, looked up): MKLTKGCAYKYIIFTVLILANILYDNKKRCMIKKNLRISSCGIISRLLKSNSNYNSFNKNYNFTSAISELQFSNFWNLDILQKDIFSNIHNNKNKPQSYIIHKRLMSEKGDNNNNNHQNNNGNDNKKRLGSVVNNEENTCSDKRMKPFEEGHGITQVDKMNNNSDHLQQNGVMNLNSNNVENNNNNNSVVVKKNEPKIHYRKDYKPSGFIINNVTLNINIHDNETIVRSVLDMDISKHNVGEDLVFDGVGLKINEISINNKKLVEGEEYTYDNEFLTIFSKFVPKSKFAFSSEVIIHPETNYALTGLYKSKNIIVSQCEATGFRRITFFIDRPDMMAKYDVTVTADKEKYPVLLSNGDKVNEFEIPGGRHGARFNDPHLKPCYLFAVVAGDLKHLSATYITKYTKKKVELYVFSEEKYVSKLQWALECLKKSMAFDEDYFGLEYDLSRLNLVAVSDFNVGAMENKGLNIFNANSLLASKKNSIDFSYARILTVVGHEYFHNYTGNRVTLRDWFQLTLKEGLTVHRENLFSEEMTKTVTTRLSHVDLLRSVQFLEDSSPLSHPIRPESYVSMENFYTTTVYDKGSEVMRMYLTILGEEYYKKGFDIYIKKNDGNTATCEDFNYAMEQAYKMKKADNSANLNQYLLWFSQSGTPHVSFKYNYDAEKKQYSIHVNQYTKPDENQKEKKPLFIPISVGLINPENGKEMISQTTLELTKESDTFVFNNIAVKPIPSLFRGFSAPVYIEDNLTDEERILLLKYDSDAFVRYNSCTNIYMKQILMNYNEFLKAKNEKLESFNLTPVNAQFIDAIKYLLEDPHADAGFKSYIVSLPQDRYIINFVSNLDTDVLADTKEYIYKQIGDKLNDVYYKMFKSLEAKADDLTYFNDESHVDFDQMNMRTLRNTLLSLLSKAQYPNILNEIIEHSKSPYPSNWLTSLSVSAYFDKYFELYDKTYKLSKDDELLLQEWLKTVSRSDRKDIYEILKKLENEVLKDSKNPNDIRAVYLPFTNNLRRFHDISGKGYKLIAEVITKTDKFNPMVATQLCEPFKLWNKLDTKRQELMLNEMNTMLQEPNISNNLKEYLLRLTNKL
Assay: P. falciparum M1AAP inhibitors, biochemical, fluorogenic H-Leu-NHMec substrate, 1536-well (AID 1445);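 further: plate controls were DMSO full reaction for no effect and no enzyme background for full effect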
Conditions: recombinant M1AAP, H-Leu-NHMec fluorogenic kinetic assay; at 30 µM, hits give high values unless noted

Structure (SMILES) | inhibition
CCOc1ccccc1N(CC(=O)Nc1ccccc1C(=O)NCc1ccco1)S(C)(=O)=O | 21%
Cc1cccc(Nc2c(-c3ccc(N4CCOCC4)cc3)nc3ncccn23)c1 | 1.09%
CCOC(=O)N1CCC(NC(=O)c2ccc3c(c2)sc2nc(-c4ccccc4)cn23)CC1 | 31.7%
O=c1cc2oc3cc(O)c(O)cc3c(-c3ccccc3O)c-2cc1O | 13.8%
NS(=O)(=O)c1ccc(N2N=C(c3ccc(Br)cc3)CC2c2ccc(F)cc2)cc1 (stereo unspecified) | 5.03%
O=C(CSc1nnc(-c2ccccc2)n1Cc1ccccc1)NNC(=O)c1ccccc1O | 16.1%
COc1nnc(-c2ccc(N3CCOCC3)c(NC(C)=O)c2)c2ccccc12 | 4.98%
CCOC(=O)c1[nH]cnc1C(=O)Nc1ccc(C)cc1 | 2.53%
CCCN(Cc1ccccc1)C(=S)Nc1ccc(C(C)=O)cc1 | 0.74%
Cc1ccc(C(C(=O)NCc2ccco2)N(Cc2ccco2)C(=O)CNC(=O)c2ccco2)cc1 (stereo unspecified) | 19.3%
CCCOc1ccc(CSc2n[nH]c(C)n2)cc1 | 8.48%
CC(=O)Nn1cnc2c(c1=O)C1(CCCCC1)Cc1ccccc1-2 | 4.35%
CCc1c(C)c2ccc(OCC(=O)N(C)C)c(C)c2oc1=O | 0.38%
CC(C)(C)NC(=O)CN(Cc1ccc2c(c1)OCO2)C(=O)CCC(=O)Nc1nccs1 | 3.84%
CCOC(=O)CC1C(=O)NCCN1S(=O)(=O)c1ccc(C)cc1 (stereo unspecified) | -1.42%
Cc1cccc(S(=O)(=O)Nc2nc3ccccc3nc2NCc2ccco2)c1 | 14.8%
Cc1cnc(C(=O)Nc2cccc3cccnc23)cn1 | 24.3% (active)
Cc1cccc(NC(=O)C(NS(=O)(=O)c2ccc3c(c2)CCC(=O)N3)c2ccccc2)n1 (stereo unspecified) | 2.64%
COc1ccccc1CCNS(=O)(=O)c1cn(C)c(=O)n(C)c1=O | -3.3%
CCOC(=O)N1CCN(C(=O)COc2ccccc2Cl)CC1 | 4.17%
O=C1CN2C(=Nc3ccc(Cl)cc3C2c2ccccc2)CN1 (stereo unspecified) | 27.9% (active)

Structure (SMILES) | inhibition
Cc1c(/C=N/NC(=O)c2cc(C(C)(C)C)[nH]n2)c2ccccc2n1C | 4.3%
CC(C)(CC(=O)O)Cc1nc(-c2ccc(Cl)cc2)no1 | -3.52%
Cc1ccc(S(=O)(=O)Oc2ccccc2/C=N/NC(=O)c2nn(C)cc2[N+](=O)[O-])cc1 | 9.1%
CC(C(=O)O)N1C(=O)/C(=C/C=C/c2ccco2)SC1=S (stereo unspecified) | 10.5%
Cc1ccc(NC2=C(Cl)C(=O)OC2OC(=O)c2ccco2)cc1C (stereo unspecified) | 5.26%
CC(=O)NS(=O)(=O)c1ccc(N=c2ssc3c2-c2cc(C)ccc2NC3(C)C)cc1 | 9.04%
CCOc1cc(/C=C2\SC(=O)N(c3ccc(O)cc3)C2=O)ccc1O | 15.2%
NC(=O)CSc1nc2scc(-c3ccco3)c2c(=O)n1-c1ccccc1 | 18%
COc1ccc(CCNC(=O)[C@@H](NC(=O)c2ccccc2F)C(C)C)cc1OC | 0.88%
O=C(O)CCC(=O)N1N=C(c2ccc(Br)cc2)CC1c1cccs1 (stereo unspecified) | 7.55%
C=C(Br)Cn1c(CCC)nc2ccccc21 | -1.16%
Oc1ccc(N=Nc2n[nH]c(-c3ccc(Cl)cc3)n2)cc1 | 26.6% (active)
CCN(CC)S(=O)(=O)c1ccc(NC(=O)CC(NC(C)=O)c2ccccc2)cc1 (stereo unspecified) | -1.24%
Clc1ccc(N2N=C(c3cccs3)CC2c2ccco2)cc1 (stereo unspecified) | 4.39%
c1ccc(N2N=C(c3cccs3)CC2c2ccco2)cc1 (stereo unspecified) | 18.2%
CC(C)(C)NC(=O)Cn1c(SCC(N)=O)nc2ccccc21 | 2.96%
O=C(O)c1ccc(-c2nc3ccccc3s2)o1 | -2.11%
CC1CC(=O)Nc2ccccc2N1S(=O)(=O)c1ccc(Br)cc1 (stereo unspecified) | -1.92%
CCC(=O)N1CCCn2c1nc1ccccc12 | 0.87%
CCn1c(CC(=O)Nc2cccc(Cl)c2Cl)nnc1SCCOc1ccc(OC)cc1 | 13.4%
CN(C(=O)COC(=O)/C=C/c1cn(-c2ccccc2)nc1-c1ccc2c(c1)OCCO2)C1CCS(=O)(=O)C1 (stereo unspecified) | 9.43%

Structure (SMILES) | inhibition
CC(c1ccccc1)C1CC(=O)N(C2CCCCC2)C1=O (stereo unspecified) | -0.34%
CCc1cc2ccccc2nc1SCC(=O)Nc1cc(OC)c(OC)cc1C(=O)O | 6.44%
CCN1C(=O)c2ccc(C(=O)NCc3ccccc3)cc2C1=O | 1.2%
O=[n+]1c2c(n([O-])c3cc(Br)ccc31)CCC2 | 16.4%
CCOC(=O)N=Nc1c(O)n(CC)c2ccccc12 | 3.07%
COc1cc(C2c3c(-c4ccccc4O)n[nH]c3C(=O)N2Cc2ccco2)cc(OC)c1OC (stereo unspecified) | 3.24%
Cc1nn(Cc2ccccc2)c(Cl)c1/C=C1\NC(=S)NC1=O | 4.75%
O=c1cc(-c2ccccc2Cl)oc2c(NS(=O)(=O)c3ccccc3OC(F)(F)F)ccc(O)c12 | 3.26%
CC(C)(C)NS(=O)(=O)c1ccc(CCC(=O)NCc2ccc3c(c2)OCO3)cc1 | 18.7%
O=C(Nc1ccc(N2CCCCCC2)cc1)c1ccccc1Cl | -5.82%
COc1ccccc1NC(=O)C1CCCN(S(=O)(=O)c2cnc[nH]2)C1 (stereo unspecified) | 1.4%
Cc1sc2ncn(CC(=O)N3CCOCC3)c(=O)c2c1-c1ccccc1 | 22.3%
COCCn1c(=NC(C)=O)sc2cc([N+](=O)[O-])ccc21 | 1.15%
N#C/C(=C(/O)c1cccs1)c1nc2ccccc2[nH]1 | 1.8%
O=C(COC(=O)c1cccc2ccccc12)Nc1ncc(C(F)(F)F)cc1Cl | 1.24%
COc1ccc(S(=O)(=O)Nc2cc(Sc3ncn[nH]3)c(O)c3ccccc23)cc1 | 24.3% (active)
COc1ccc(C)cc1-n1nnnc1SC/C(O)=C(\C#N)c1nc2ccccc2[nH]1 | -0.98%
CCOC(=O)NN1C(=O)c2ccccc2NC1(C)C | 13.7%
O=C(CN1C(=O)C2C3C=CC(C3)C2C1=O)Nc1ccc(C(=O)O)cc1 (stereo unspecified) | 14.6%
